Calls of active or inactive are those of the source. Rule for the calls: active = hit-call score of the fitted dose curve at least 0.9, where 1 is the maximum; inactive = score below 0.9.
Experiments:
Conditions in all cases: mRNA level, 48 h; actives raise or lower the signal
[1] = read-out: Alpha-fetoprotein (AFP) gene, AFP (gene 174); assay: LTEA_HepaRG_AFP: Life Technologies and Expression Analysis (LTEA) Assay for Alpha-fetoprotein (AFP) gene using HepaRG (AID 2283472)
Procedure, shortened: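 Differentiated human HepaRG cells exposed 48 h in serum-free induction medium, 8-point half-log series from 100 uM in 0.5% DMSO, duplicate. AFP mRNA by qRT-PCR, normalized to ACTB, GAPDH, POLR2A; bidirectional fit vs DMSO.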

BCL2L11 (gene 10018) = assay: LTEA_HepaRG_BCL2L11: Life Technologies and Expression Analysis (LTEA) Assay for Bcl-2 (BCL2L11) gene using HepaRG (AID 2283473)
Procedure, shortened: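 Cells were plated, cultured 48 h, switched to serum-free induction medium, then dosed in duplicate for 48 h at eight half-log concentrations up to 100 uM. Lysates underwent RNA isolation and TaqMan qRT-PCR; gain or loss versus DMSO was fitted.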

[2] = read-out: Apolipoprotein A-V (APOA5) gene, APOA5 (gene 116519); assay: LTEA_HepaRG_APOA5: Life Technologies and Expression Analysis (LTEA) Assay for Apolipoprotein A-V (APOA5) gene using HepaRG (AID 2283474)
Procedure, shortened: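 Human liver HepaRG cells are treated 48 h with test chemicals (100 uM top, half-log dilutions, 0.5% DMSO). APOA5 mRNA induction or loss is measured by qRT-PCR relative to vehicle.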

[3] = read-out: Apoptosis regulator Bcl-2 (Homo sapiens) (UniProt P10415); assay: LTEA_HepaRG_BCL2: Life Technologies and Expression Analysis (LTEA) Assay for Bcl-2 gene using HepaRG (AID 2283475)
Procedure, shortened: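 Differentiated human HepaRG cells in serum-free induction medium exposed 48 h, in duplicate, to 8-point half-log series from 100 uM in 0.5% DMSO. BCL2 mRNA by qRT-PCR (TaqMan/Fluidigm), normalized to ACTB, GAPDH, POLR2A; bidirectional fit against DMSO.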

[4] = read-out: Bcl-2 (BID) gene, BID (gene 637); assay: LTEA_HepaRG_BID: Life Technologies and Expression Analysis (LTEA) Assay for Bcl-2 (BID) gene using HepaRG (AID 2283476)
Procedure, shortened: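 Gene expression by qRT-PCR in HepaRG cells after 48 h exposure, duplicate wells, eight half-log concentrations topping at 100 uM in 0.5% DMSO. Normalized to ACTB, GAPDH, POLR2A; bidirectional fitting relative to DMSO.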

Caspase-3 (Homo sapiens) = Caspase-3 (Homo sapiens) (UniProt P42574); assay: LTEA_HepaRG_CASP3: Life Technologies and Expression Analysis (LTEA) Assay for cysteine-aspartic acid protease (CASP3) using HepaRG (AID 2283477)
Caspase-3 (Homo sapiens), sequence (P42574 whole entry, looked up): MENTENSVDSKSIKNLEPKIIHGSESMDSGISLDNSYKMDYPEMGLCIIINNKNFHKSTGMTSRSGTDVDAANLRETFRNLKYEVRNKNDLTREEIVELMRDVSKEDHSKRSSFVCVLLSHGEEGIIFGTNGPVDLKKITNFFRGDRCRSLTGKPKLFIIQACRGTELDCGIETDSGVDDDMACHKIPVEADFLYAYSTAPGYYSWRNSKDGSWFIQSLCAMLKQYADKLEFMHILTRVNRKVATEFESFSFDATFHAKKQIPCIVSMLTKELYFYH
Procedure, shortened: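 In HepaRG liver cells dosed for 48 h at up to 100 uM (eight-point, duplicate), CASP3 expression changes are scored by qRT-PCR. Activity is fitted in both directions with 0.5% DMSO as baseline.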

[5] = read-out: Cytochrome P450 (CYP24A1), CYP24A1 (gene 1591); assay: LTEA_HepaRG_CYP24A1: Life Technologies and Expression Analysis (LTEA) Assay for Cytochrome P450 (CYP24A1) using HepaRG (AID 2283478)
Procedure, shortened: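 Human liver HepaRG cultures receive each chemical for 48 h across an eight-point half-log series topping at 100 uM in 0.5% DMSO. Induction or suppression of CYP24A1 mRNA is scored relative to vehicle after housekeeping-gene normalization.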

[6] = read-out: Cytochrome P450 (CYP1A2), CYP1A2 (gene 1544); assay: LTEA_HepaRG_CYP1A2: Life Technologies and Expression Analysis (LTEA) Assay for Cytochrome P450 (CYP1A2) using HepaRG (AID 2283479)
Procedure, shortened: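 Assesses CYP1A2 mRNA in human HepaRG liver cells after 48 h chemical exposure at up to 100 uM. Values come from qRT-PCR with bidirectional curve fitting relative to DMSO.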

[7] = read-out: cysteine-aspartic acid protease (CASP8), CASP8 (gene 841); assay: LTEA_HepaRG_CASP8: Life Technologies and Expression Analysis (LTEA) Assay for cysteine-aspartic acid protease (CASP8) using HepaRG (AID 2283480)
Procedure, shortened: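 Differentiated human HepaRG cells, plated 48 h then switched to serum-free induction medium, were exposed in duplicate for 48 h to 8 half-log concentrations up to 100 uM in 0.5% DMSO. CASP8 mRNA was quantified by qRT-PCR, normalized to ACTB/GAPDH/POLR2A.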

[8] = read-out: Cytochrome P450 (CYP2B6), CYP2B6 (gene 1555); assay: LTEA_HepaRG_CYP2B6: Life Technologies and Expression Analysis (LTEA) Assay for Cytochrome P450 (CYP2B6) using HepaRG (AID 2283481)
Procedure, shortened: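 Using 48 h treatment of HepaRG cells in serum-free induction medium, concentrations spanned half-log steps from 100 uM in 0.5% DMSO vehicle. CYP2B6 mRNA induction or loss is scored by qRT-PCR against DMSO.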

[9] = read-out: Cytochrome P450 2C19 (Homo sapiens) (UniProt P33261); assay: LTEA_HepaRG_CYP2C19: Life Technologies and Expression Analysis (LTEA) Assay for CYP2C19 using HepaRG (AID 2283482)
Procedure, shortened: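 Human HepaRG liver cells received test chemicals for 48 h (highest 100 uM, half-log dilutions in 0.5% DMSO). CYP2C19 mRNA induction or loss is read by multiplexed qRT-PCR and fitted in both directions versus vehicle.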

CYP2C8 (gene 1558) = assay: LTEA_HepaRG_CYP2C8: Life Technologies and Expression Analysis (LTEA) Assay for CYP2C8 using HepaRG (AID 2283483)
Procedure, shortened: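 Differentiated human HepaRG cells were exposed for 48 h in serum-free induction medium to eight half-log concentrations up to 100 uM in 0.5% DMSO, in duplicate. CYP2C8 mRNA was measured by TaqMan qRT-PCR, normalized to ACTB, GAPDH and POLR2A, and fitted bidirectionally against DMSO.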

CYP2C9 (gene 1559) = assay: LTEA_HepaRG_CYP2C9: Life Technologies and Expression Analysis (LTEA) Assay for CYP2C9 using HepaRG (AID 2283484)
Procedure, shortened: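 Differentiated human HepaRG cells were exposed 48 h in serum-free induction medium to eight half-log concentrations up to 100 uM in 0.5% DMSO. CYP2C9 mRNA was measured by qRT-PCR, normalized to ACTB, GAPDH and POLR2A, and fitted bidirectionally against DMSO.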

CYP2E1 (gene 1571) = assay: LTEA_HepaRG_CYP2E1: Life Technologies and Expression Analysis (LTEA) Assay for CYP2E1 using HepaRG (AID 2283485)
Procedure, shortened: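 HepaRG cells, plated 48 h, then exposed 48 h in serum-free induction medium to eight half-log concentrations from 100 uM in 0.5% DMSO, duplicate. CYP2E1 mRNA by qRT-PCR, normalized to ACTB/GAPDH/POLR2A; bidirectional fit versus DMSO.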

CYP4A11 (gene 1579) = assay: LTEA_HepaRG_CYP4A11: Life Technologies and Expression Analysis (LTEA) Assay for CYP4A11 using HepaRG (AID 2283486)
Procedure, shortened: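 Readout is CYP4A11 mRNA induction or suppression (qRT-PCR, ACTB/GAPDH/POLR2A normalization) in human HepaRG cells after 48 h chemical treatment, concentrations to 100 uM in 0.5% DMSO, fitted bidirectionally against vehicle.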

[10] = read-out: DNA damage-inducible transcript 3 (DDIT3), DDIT3 (gene 1649); assay: LTEA_HepaRG_DDIT3: Life Technologies and Expression Analysis (LTEA) Assay for DNA damage-inducible transcript 3 (DDIT3) using HepaRG (AID 2283488)
Procedure, shortened: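 HepaRG cells, 48 h after plating, exposed 48 h in serum-free induction medium to 8 half-log concentrations up to 100 uM in 0.5% DMSO, in duplicate. DDIT3 mRNA measured by TaqMan qRT-PCR, normalized to ACTB, GAPDH and POLR2A. Fitted bidirectionally against DMSO.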

[11] = read-out: Pro-epidermal growth factor (Homo sapiens) (UniProt P01133); assay: LTEA_HepaRG_EGF: Life Technologies and Expression Analysis (LTEA) Assay for Epidermal growth factor (EGF) using HepaRG (AID 2283489)
Procedure, shortened: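 EGF expression changes in human HepaRG cells are scored by bidirectional fitting relative to 0.5% DMSO controls. Chemicals are tested at eight half-log concentrations up to 100 uM for 48 h in serum-free induction medium.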

[12] = read-out: Early growth response protein 1 (EGR1) transcription factor, EGR1 (gene 1958); assay: LTEA_HepaRG_EGR1: Life Technologies and Expression Analysis (LTEA) Assay for Early growth response protein 1 (EGR1) transcription factor using HepaRG (AID 2283490)
Procedure, shortened: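 Differentiated human HepaRG cells in serum-free induction medium were exposed in duplicate for 48 h to eight concentrations (top 100 uM, half-log steps) in 0.5% DMSO. EGR1 mRNA was quantified by qRT-PCR, normalized to ACTB, GAPDH and POLR2A, and fitted bidirectionally versus DMSO.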

[13] = read-out: Ezrin (EZR), EZR (gene 7430); assay: LTEA_HepaRG_EZR: Life Technologies and Expression Analysis (LTEA) Assay for Ezrin (EZR) using HepaRG (AID 2283491)
Procedure, shortened: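 EZR transcript levels came from Fluidigm qRT-PCR and were normalized to three housekeeping genes after 48 h chemical exposure of HepaRG cells. Dosing used an 8-point half-log series with a 100 uM top concentration in 0.5% DMSO, tested in duplicate; both directions were fitted versus vehicle.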

[14] = read-out: Cytochrome P450 3A4 (Homo sapiens) (UniProt P08684); assay: LTEA_HepaRG_CYP3A4: Life Technologies and Expression Analysis (LTEA) Assay for CYP3A4 using HepaRG (AID 2283487)
Procedure, shortened: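 Differentiated HepaRG cells, plated 48 h, then dosed 48 h in serum-free induction medium with 0.5% DMSO, 8 half-log concentrations up to 100 uM, duplicate. CYP3A4 mRNA by qRT-PCR, normalized to ACTB/GAPDH/POLR2A; bidirectional fit versus DMSO.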

Measured: AC50

Apoptosis regulator Bcl-2 (Homo sapiens), sequence (P10415 whole entry, looked up): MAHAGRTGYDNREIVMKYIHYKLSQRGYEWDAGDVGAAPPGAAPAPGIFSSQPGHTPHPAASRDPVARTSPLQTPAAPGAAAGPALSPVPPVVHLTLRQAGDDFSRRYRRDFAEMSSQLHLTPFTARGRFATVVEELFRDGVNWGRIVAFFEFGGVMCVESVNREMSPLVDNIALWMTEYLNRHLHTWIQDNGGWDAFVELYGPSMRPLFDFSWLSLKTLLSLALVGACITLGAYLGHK
Cytochrome P450 2C19 (Homo sapiens), sequence (P33261 whole entry, looked up): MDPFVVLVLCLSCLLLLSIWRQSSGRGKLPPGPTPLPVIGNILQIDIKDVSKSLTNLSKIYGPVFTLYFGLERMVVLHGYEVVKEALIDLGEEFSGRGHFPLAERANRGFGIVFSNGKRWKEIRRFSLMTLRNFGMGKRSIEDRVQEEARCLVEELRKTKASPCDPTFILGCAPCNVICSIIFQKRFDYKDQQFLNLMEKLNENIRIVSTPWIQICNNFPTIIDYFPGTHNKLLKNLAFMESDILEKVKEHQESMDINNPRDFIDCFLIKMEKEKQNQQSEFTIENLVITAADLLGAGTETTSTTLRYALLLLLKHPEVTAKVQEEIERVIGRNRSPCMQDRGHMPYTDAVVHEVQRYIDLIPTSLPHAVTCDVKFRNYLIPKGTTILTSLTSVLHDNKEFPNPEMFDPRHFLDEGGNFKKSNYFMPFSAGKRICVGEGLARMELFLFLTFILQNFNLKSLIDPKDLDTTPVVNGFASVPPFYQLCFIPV
Cytochrome P450 3A4 (Homo sapiens), sequence (P08684 whole entry, looked up): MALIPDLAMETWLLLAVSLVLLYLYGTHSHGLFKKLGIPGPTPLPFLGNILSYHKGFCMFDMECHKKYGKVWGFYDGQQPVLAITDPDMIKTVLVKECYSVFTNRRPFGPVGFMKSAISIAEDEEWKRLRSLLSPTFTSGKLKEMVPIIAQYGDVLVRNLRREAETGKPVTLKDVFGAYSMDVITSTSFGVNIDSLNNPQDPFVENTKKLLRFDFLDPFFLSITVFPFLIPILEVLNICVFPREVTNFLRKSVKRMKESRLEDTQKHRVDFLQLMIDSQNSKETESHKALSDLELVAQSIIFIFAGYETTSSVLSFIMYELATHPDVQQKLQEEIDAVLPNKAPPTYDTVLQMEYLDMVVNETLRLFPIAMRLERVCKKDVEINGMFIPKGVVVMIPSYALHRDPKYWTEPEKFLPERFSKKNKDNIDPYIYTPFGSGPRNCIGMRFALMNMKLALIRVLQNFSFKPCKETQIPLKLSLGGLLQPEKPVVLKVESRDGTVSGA

Nc1ccc(Cc2ccc(N)cc2)cc1
active: [6] 31.3 µM | [8] 11.5 µM | [9] 14.5 µM | CYP2C9 (gene 1559) 20 µM
not listed: [14]
inactive: all other assays above

Clc1ccc(C(c2ccc(Cl)cc2)C(Cl)(Cl)Cl)cc1
active: [1] 50 µM | [2] 50 µM | [3] 50 µM | [8] 1.14 µM | [9] 2.78 µM | CYP2C8 (gene 1558) 12.5 µM | CYP2C9 (gene 1559) 0.549 µM | CYP2E1 (gene 1571) 50 µM | CYP4A11 (gene 1579) 50 µM | [10] 50 µM | [13] 50 µM
inactive: BCL2L11 (gene 10018) | [4] | Caspase-3 (Homo sapiens) | [5] | [6] | [7] | [11] | [12]

CCN(CC)CCO
inactive: all assays above

From PubChem BioAssay (EPA / NIEHS)
